# Compounds with a hit are over-represented: about 7% of the library has one in this group of screens.
# a7 integrin act = activators of alpha7 integrin expression for muscular dystrophy. alpha7betagal myoblasts, beta-gal FDG fluorescence, 48 h. Potency, µM (top dose mostly 38.3 µM), inactives show at the top dose activation, usual class: activators. 0.064% of 350,000 active. AID 624291;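 note: potency is the fitted concentration of half-maximal effect; 100% = response of the positive control SU9516; nearly all actives have a fitted effect of over 60% in size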
#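 alpha7betagal+/- myoblasts (passage 13, 250/well) treated 48 h at 37C with compounds at 1:260 dilution of DMSO stock. Lysed, then beta-galactosidase activity read as FDG fluorescence (ex 480/em 540) after 30 min, with pre-read for autofluorescence.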
# ATXN viability = reduces viability in counter-screen for ATXN expression inhibitors. S2 cells (HEK-293 line with an ATXN2-luciferase reporter) viability, CellTiter-Fluor protease fluorescence, 24 h. Potency, µM (top dose mostly 56.7 µM), usual class: cytotoxic. 0.49% of 400,000 active; note: potency is the fitted concentration of half-maximal effect; nearly all actives have a fitted effect of over 40% in size
# ATXN2 expr inh = reduces ATXN2 reporter expression in HEK-293 cells | HEK-293 ATXN2-luciferase reporter, luminescence, 24 h | Potency, µM (doses to about 57 µM), for the others: at the top dose activity change, negative = inhibition, most hits filed as inhibitors | 0.72% of 360,000 active | AID 1745845; note: potency is the fitted concentration of half-maximal effect; % is set by controls: 0 for no effect and ±100 for the full control effect; nearly all actives have a fitted effect of over 55% in size
#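 qHTS (up to 57 uM final) was run with 24 h compound exposure of reporter cells at 37 °C. Each well was multiplexed: SteadyGlo luminescence measured ATXN2-luciferase expression after a fluorogenic Gly-Phe-AFC viability readout (25 uM final).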
# DRD3 agonist = agonists of human D3 dopamine receptor | P35462 | D3R DiscoveRx beta-arrestin cells, luminescence, 90 min | max activation, % | 0.58% of 410,000 active | AID 652048; in the data active = max activation above about 30%; note: 0% is about no effect
# Target sequence (P35462 whole entry, looked up): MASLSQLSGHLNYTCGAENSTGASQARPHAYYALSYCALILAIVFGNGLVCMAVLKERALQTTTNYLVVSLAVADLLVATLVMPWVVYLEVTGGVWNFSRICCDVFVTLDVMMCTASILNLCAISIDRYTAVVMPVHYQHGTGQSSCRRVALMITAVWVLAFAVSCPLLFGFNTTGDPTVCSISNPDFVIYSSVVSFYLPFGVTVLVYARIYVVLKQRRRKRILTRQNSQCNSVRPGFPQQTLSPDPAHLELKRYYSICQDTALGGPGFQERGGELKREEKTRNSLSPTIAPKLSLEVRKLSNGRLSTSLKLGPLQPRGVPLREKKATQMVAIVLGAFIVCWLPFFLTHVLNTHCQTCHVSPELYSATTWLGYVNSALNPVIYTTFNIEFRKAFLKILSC
#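 Agonist mode: compounds and dopamine controls were applied to plated cells for 90 min at 37 degrees C after an overnight attachment at 1500 cells/well. Luminescent read-out followed 30 - 60 minutes at room temperature with DiscoveRx detection reagent.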
# IL-1B inflam inh = inhibitors of inflammasome signaling (IL-1 beta secretion) | THP-1 LPS/ATP IL-1B secretion, AlphaLISA, 16 h; hits give low values | activity change, % at 57.5 µM | 4.7% of 360,000 active; in the data active = activity change below about -50%; inconclusive = mostly about -30% to -49%; note: % is set by controls: 0 for no effect and ±100 for the full control effect
#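 THP-1 cells pretreated 1 hr with compounds (up to 57.5 uM final), then stimulated with LPS (250 ng/mL final) plus ATP (1.25 mM final); secreted IL-1B measured by AlphaLISA after 16 hr, decreased signal indicating inhibition.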
# D3 antag = antagonists of human D3 dopamine receptor; 2.5% of 360,000 active; P35462; max response, negative = inhibition, %; AID 652054; D3R cells, DiscoveRx beta-arrestin luminescence, antagonist mode; hits give low values; in the data active = max response below about -50%; inconclusive = no clear call, values can overlap the other calls; note: % is set by controls: 0 for no effect and ±100 for the full control effect
#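 Cells plated overnight at 1500 cells/well, then exposed to library compounds with dopamine controls for 90 minutes at 37 degrees C. DiscoveRx reagent added for 30–60 minutes at room temperature; luminescence read, quantitative HTS format.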
# The depositor's hits bear a star; i = inactive; ? = inconclusive; . = no result given; [ ] = remark or other dose. Unless noted, calls come from the whole dose curve; as a rule, active = well fitted curve in the direction sought with a large enough effect; inconclusive = small, poorly fitted or top-dose-only effect, or another doubt; inactive = no such curve, though single readings can be large; an effect the other way counts as inactive or inconclusive.
SMILES,a7 integrin act,ATXN viability,ATXN2 expr inh,DRD3 agonist,IL-1B inflam inh,D3 antag
CCC(NC(=O)Nc1nnc(C(F)(F)F)s1)(C(F)(F)F)C(F)(F)F,-62%,.,8.9µM*,7,-73*,-5
O=C(Nc1ccccc1)OCCOc1ccc(Br)cc1,-10%,i,-6%,-4,-22,-4
OC(COc1ccc(Br)cc1)CN1CCC(Cc2ccccc2)CC1 (stereo not given),-56%,?,-35%,-13,-68*,?
COc1ccc(C(C)=O)cc1Cn1c(C)c(C(=O)NCc2cccc(C)c2)sc1=O,.,i,-3%,2,-79*,12
CCn1c(N)nc2c1c(=O)n(C)c(=O)n2C,18%,i,-6%,1,-8,18
Oc1c(Cl)cc(Cl)cc1Sc1cc(Cl)cc(Cl)c1O,.,i,1%,10,.,.
CC(=O)Nc1cc(-c2cccc(C(=O)NCCO)c2)cn2c(-c3cccc(C(F)(F)F)c3)cnc12,.,32µM*,?,-5,-14,-21
Cc1ccc(S(=O)(=O)N2CCN(CCNC(=O)C(=O)Nc3ccc(F)cc3)CC2)cc1,-22%,i,-14%,32*,-15,18
CCOCCN1CCN(C2c3ccccc3CSc3ccccc32)CC1 (stereo not given),-29%,i,-5%,-34,-74*,-76*
O=C(c1ccc(C(F)(F)F)cc1)N1CCC(=O)N([C@H](COCc2ccc(Cl)cc2)Cc2ccccc2)CC1,.,?,?,-2,-70*,11
Cc1ccccc1Cn1cc(S(=O)(=O)CC(=O)Nc2nccs2)c2ccccc21,-5%,?,-21%,2,-64*,15
COc1ccc(-c2nn(-c3ccccc3)cc2C(=O)N/N=C/c2ccc([N+](=O)[O-])o2)cc1,-36%,?,?,-4,14,-16
COc1ccc(S(=O)(=O)N2CCC(C(=O)NCc3ccncc3)CC2)cc1Cl,?,i,-15%,-2,-9,-6
O=C(NCC1CCN(Cc2ccc(Cl)cc2)CC1)C1CCCN(c2ncnc3c2nc2n3CCCCC2)C1 (stereo not given),-49%,?,.,-2,-61*,-26
CN(C1=NS(=O)(=O)N=C(N(C)c2ccccc2)O1)c1ccccc1,-50%,?,.,4,-102*,11
CC(C)C(NC(=O)c1ccco1)C(=O)NCC(c1ccco1)N1CCCCC1 (stereo not given),-23%,i,-6%,4,-3,16
CC(C)CC(N)c1csc(Nc2ccc(C(=O)N(C)Cc3ccccc3)cn2)n1 (stereo not given),.,28µM*,28µM*,-12,-14,0
CC(C)S(=O)(=O)c1csc(NC(=O)Nc2cc(Cl)ccc2Cl)c1Cl,?,?,-23%,-30,-101*,-11
CN(C)CCN(C(=O)C1CCN(S(=O)(=O)c2cccs2)CC1)c1nc2ccc(F)cc2s1,-3%,i,16%,-25,10,-10
Cc1ccc(-n2c(SCC(=O)NCc3ccco3)nc3c([nH]c4ccccc43)c2=O)cc1,-22%,i,11%,0,-2,-50*
COc1ccc(N2C(=O)CC(N3CCN(c4ccccc4)CC3)C2=O)cc1 (stereo not given),-27%,.,11%,20,31,20
Cc1ccc([C@@H]2C[C@H]3[C@@H](CN2S(=O)(=O)c2ccc(C)cc2)C(=O)C[C@@H](c2ccccc2F)N3S(=O)(=O)c2ccc(C)cc2)cc1,.,i,7%,4,-3,14
CCn1cc(C(=O)NCCC(C)C)c(=O)c2cc(S(=O)(=O)N3CCCCC3)ccc21,?,i,-12%,15,0,-12
O=[N+]([O-])c1cc(-c2nc(-c3cccnc3)no2)ccc1NCc1ccccc1,.,i,13%,-5,.,.
Cc1ccccc1C1NC(=S)NC2=C1C(=O)CC(C)(C)C2 (stereo not given),4%,i,-19%,0,7,-12
SMILES,a7 integrin act,ATXN viability,ATXN2 expr inh,DRD3 agonist,IL-1B inflam inh,D3 antag
CC(C)(C)NC(=O)Cn1c(-c2nonc2N)nc2ccccc21,0%,i,-18%,10,12,15
CS(=O)(=O)c1ncc(Cl)c(C(=O)N(Cc2ccc(Cl)cc2)Cc2ccco2)n1,.,.,5.6µM*,-29,.,.
COC(=O)C1Cc2ccccc2CN1C(=O)CCl (stereo not given),-64%,.,-29%,1,-97*,1
Cc1cccc(-c2noc(CN(C)C(=O)c3ccc4c(c3)OCO4)n2)c1,0%,i,5%,22,-5,15
O=C(Nc1ccc(C(F)(F)F)cc1)N1CCN(c2ccnc3cc(Cl)ccc23)CC1,-72%,?,?,-5,-65*,-2
CC(=O)c1ccccc1NC(=O)COC(=O)CSCC(=O)Nc1cc(C)on1,14%,i,0%,3,18,1
CC(C)(C)c1cc(OC(=O)c2ccccc2F)ccc1O,5%,?,-35%,0,-69*,4
CCOc1cc(/C=C/c2cc(C(F)(F)F)[nH]c(=O)n2)ccc1O,0%,?,?,-7,-63*,-28
CCOc1ccc(CCNC(=O)c2ccc(CSCc3ccccc3C)o2)cc1OCC,.,.,.,5,.,.
O=C(CSc1ncnc2c1nnn2Cc1ccc(F)cc1)NC1CCCCC1,-9%,i,-7%[11.3 µM],-6,-11,3
Cc1ccc(C)c(N2CCN(CCCc3ccccc3)CC2)c1,-39%,i,?,-20,25,-65*
N#CC1(NC(=O)CN2C(=O)c3ccccc3C2=O)CCCCC1,1%,i,-2%,9,4,-3
CCC(CC)NCc1ccc2c(c1)c1ccccc1n2CC,-68%,?,.,-7,-54*,0
CC(C)(C)C1CCc2c(sc(N)c2C(N)=O)C1 (stereo not given),7%,i,-10%,0,-64*,2
COCCNC(=O)COC(=O)c1ccc(S(=O)(=O)N2CCOCC2)cc1,2%,i,2%,5,7,1
CCOC(=O)N1CCN(S(=O)(=O)Cc2ccccc2)CC1,36%,i,8%,4,-3,41
CCOc1ccc(C(=O)NCC(=O)N2CCC(C)CC2)cc1OCC,5%,i,-19%,6,-5,1
COCCNC(=O)c1onc(CCl)c1C(=O)OC,6%,i,5%,-13,47,-29
CC(Oc1ccc(Cl)cc1Cl)C(=O)NCCCCc1ccccc1 (stereo not given),17%,i,-4%,2,-68*,3
Clc1cc(Br)ccc1OCCCNCc1ccccc1,-51%,i,-18%,-11,-101*,-88*
CCOc1ccc(S(=O)(=O)NC(Cc2c[nH]c3ccccc23)C(=O)O)cc1 (stereo not given),12%,i,.,0,16,-17

# Assay outcomes: PubChem BioAssay, National Center for Advancing Translational Sciences (NCATS)
